This note sets out measurements from PubChem BioAssay (Tox21).

Results filed as inconclusive are left out. Calls of active or inactive are those of the source. Unless noted, calls follow the shape of the dose curve; as a rule, active = well fitted curve in the direction sought with a large enough effect in the repeat runs; inconclusive = weak or mixed curves; inactive = no such curve, though single readings can be large; an effect the other way counts as inactive or inconclusive.

Assay [1] has as its target Luciferin 4-monooxygenase (Photinus pyralis) (UniProt P08659). Put plainly: qHTS assay to identify small molecule inhibitors of firefly luciferase (AID 1224835). Also: series mostly up to about 120 µM; nearly all actives have a fitted effect of over 25% in size. In outline: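 Quantitative HTS format; KM concentrations of both substrates. Purified P. pyralis FLuc activity quantified from luminescence images.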
Assay [2] is described as follows: qHTS assay to identify small molecule agonists of the constitutive androstane receptor (CAR) signaling pathway - cell viability counter screen (AID 1224836). Also: series mostly up to about 92 µM; nearly all actives have a fitted effect of over 45% in size. In outline:
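Multiplexed viability check: HepG2-CYP2B6-hCAR cells, 15-point compound dosing, 0.75 uM PK11195 final, 23 h at 37 C, CellTiter-Fluor fluorescence.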

Assay [3] in a line: qHTS assay to identify small molecule antagonists of the constitutive androstane receptor (CAR) signaling pathway - cell viability counter screen (AID 1224837). Also: series mostly up to about 92 µM; nearly all actives have a fitted effect of over 45% in size. In outline:
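To flag cytotoxic false antagonists, HepG2 hCAR/CYP2B6-2.2kb cells were treated 23 hr with 15-concentration compound series and 50 nM CITCO at 37 C/5% CO2; CellTiter-Fluor fluorescence was the measured end point.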

Assay [4] concerns the target Nuclear receptor subfamily 1 group I member 3 (Homo sapiens) (UniProt Q14994). Put plainly: qHTS assay to identify small molecule agonists of the constitutive androstane receptor (CAR) signaling pathway (AID 1224839).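 Also: HepG2 cells stably carrying human CAR and a CYP2B6 luciferase reporter; series mostly up to about 92 µM; nearly all actives have a fitted effect of over 15% in size.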 An outline of the steps: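 Using human hepatoma HepG2 cells engineered with hCAR and a CYP2B6-2.2kb reporter, 15-concentration compound series were incubated 24 h alongside PK11195 at 0.75 uM final, with luminescence quantified afterwards.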

A short description of assay [5]: qHTS assay to identify small molecule antagonists of the estrogen related receptor signaling pathway with the pleiotropic PPARgamma coactivator (PGC) from Tox21 10K library (AID 1224841; call rule not given here; also: series mostly up to about 92 µM; actives are mostly falling curves and most rising ones were filed inactive; nearly all actives have a fitted effect of over 50% in size). An outline of the steps:
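Test chemicals dissolved in DMSO were applied to pre-incubated (6 h) PGC/ERR cells at 2,000 cells/well for an 18 h, 37 C treatment; reporter luminescence was then read using One-Glo.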

Assay [6] in a line: qHTS assay to identify small molecule agonists of the estrogen related receptor signaling pathway with the pleiotropic PPARgamma coactivator (PGC) from Tox21 10K library (AID 1224842). Also: nearly all actives have a fitted effect of over 15% in size. In outline: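 PGC/ERR reporter cells (NTP line) were seeded 2,000 per well, rested 6 h at 37 C/5% CO2, then pin-dosed with compounds in DMSO for 18 h at 37 C; luciferase read by One-Glo luminescence after 30 min at room temperature.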

The nature of assay [7]: qHTS assay to identify small molecule agonists of the hypoxia (HIF-1) signaling pathway - cell viability counter screen (AID 1224844; calls by dose curve; also: nearly all actives have a fitted effect of over 50% in size). An outline of the steps:
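HRE-bla ME-180; 0.5% dFBS; cpd 17 h, 37C, 5% CO2; CellTiter-Glo lum., 30 min RT, post-FRET read, same wells.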

The nature of assay [8]: qHTS assay to identify small molecule agonists of H2AX (AID 1224845; active = well fitted activation curve with a large enough effect in the signal ratio in the repeat runs, not every such curve was filed as active; the % refers to the signal ratio; also: potency is read from the fitted curve at half-maximal effect). In outline:
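Wild-type CHO-K1 cells plated overnight, then exposed 3 hr at 37C to compounds at 15 concentrations (0.76% DMSO). Lysed, then HTRF anti-pH2AX(S139)-cryptate/anti-H2AX-d2 detection after 24 hr at room temperature; emissions 665 and 620 nm.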

A short description of assay [9]: qHTS assay to identify small molecule agonists of the hypoxia (HIF-1) signaling pathway (AID 1224846; active = well fitted activation curve with a large enough effect in the signal ratio in the repeat runs, not every such curve was filed as active; the % refers to the signal ratio). An outline of the steps:
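Reporter induction in HRE-bla ME-180 cells is taken as agonism: cells sit 5 hrs after plating, receive compounds or DMSO only, incubate 17 hrs at 37C under 5% CO2, and are loaded with CCF4-AM for beta-lactamase FRET measurement.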

The nature of assay [10]: qHTS assay to identify small molecule agonists of H2AX - cell viability counter screen (AID 1224847; calls by dose curve; also: top concentration of the series differs between compounds; nearly all actives have a fitted effect of over 30% in size). An outline of the steps:
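After overnight plating of 1000 CHO-K1 cells per well, a 15-concentration compound series was applied for 3 hr at 37C. Luminescence from CellTiter-Glo, read following 30 min at room temperature, reflected cell viability.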

Assay [11] is described as follows: qHTS assay to identify small molecule antagonists of the estrogen related receptor (ERR) signaling pathway from Tox21 library (AID 1224848). Also: nearly all actives have a fitted effect of over 50% in size. In outline: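 First, 2,000 ERR cells per well were plated and held 6 h at 37 C/5% CO2. Next, compounds in DMSO were pinned in and left 18 h at 37 C. Finally, ONE-Glo was added and luminescence read after 30 min at room temperature.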

Assay [12] in a line: qHTS assay to identify small molecule agonists of the estrogen related receptor (ERR) signaling pathway from Tox21 library (AID 1224849; calls by dose curve; also: nearly all actives have a fitted effect of over 15% in size). In outline: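 Tox21 compounds tested for ERR agonism in an NTP reporter cell line: 18 h treatment at 37 C, then ONE-Glo luminescence.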
Assay [13] in a line: qHTS RealTime-Glo MT Cell Viability Assay in HepG2 cells - 24 hour (AID 1224867). Also: nearly all actives have a fitted effect of over 50% in size. In outline:
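HepG2 cells (600/well) were dispensed with RealTime-Glo reagents, incubated 5 h at 37 °C, then treated with compounds in DMSO for up to 40 h. Nonlytic NanoLuc luminescence reflecting viable cells was read at each stated time point.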

Assay [14] can be described thus: qHTS RealTime-Glo MT Cell Viability Assay in HEK293 cells - 32 hour (AID 1224868). In outline: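 HEK293 cells seeded with NanoLuc/prosubstrate reagent, rested 5 h at 37 C, then dosed and kept at 37 C up to 40 h. Nonlytic real-time luminescence from viable cells read at 0, 8, 16, 24, 32 and 40 h.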
A short description of assay [15]: A CellTox Green Cytotoxicity Assay to monitor cytotoxicity in HEK293 cells - 0 hour (AID 1224869). Also: nearly all actives have a fitted effect of over 50% in size. In outline:
(§1)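 Tox21 screen in HEK293: membrane-impermeant cyanine dye fluoresces on binding dead-cell DNA; compound pinned 5 h post-seeding, plates held at 37 C, signal read repeatedly through 40 h.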

The nature of assay [16]: qHTS RealTime-Glo MT Cell Viability Assay in HepG2 cells - 40 hour (AID 1224870). Also: nearly all actives have a fitted effect of over 50% in size. Also: potency is read from the fitted curve at half-maximal effect. An outline of the steps:
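HepG2 cells mixed with RealTime-Glo MT reagents (NanoLuc plus cell-permeant prosubstrate) were seeded at 600 cells/well, incubated 5 h at 37 C/5% CO2, then pinned with compounds in DMSO; nonlytic luminescence tracked viability during 40 h treatment.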

Assay [17] can be described thus: A CellTox Green Cytotoxicity Assay to monitor cytotoxicity in HEK293 cells - 40 hour (AID 1224871). Also: nearly all actives have a fitted effect of over 45% in size. In outline: as §1
A short description of assay [18]: qHTS assay to identify small molecule antagonists of the estrogen related receptor signaling pathway with the pleiotropic PPARgamma coactivator (PGC) from Tox21 10K library - cell viability counter screen (AID 1224840; active = well fitted cell-killing curve with a large enough effect in the repeat runs, not every such curve was filed as active; also: nearly all actives have a fitted effect of over 40% in size). In outline:
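Seeded PGC/ERR cells (2,000/well, 6 h, 37 C/5% CO2) get compound by pin tool; 17.5 h incubation at 37 C; CellTiter-Fluor added, 30 min, fluorescence measured.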

The target of assay [19] is Thyrotropin receptor (Homo sapiens) (UniProt P16473). Put plainly: qHTS assay to identify small molecule agonists of the thyroid stimulating hormone receptor (TSHR) signaling pathway (AID 1224843; calls by dose curve; also: nearly all actives have a fitted effect of over 45% in size). In outline:
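Compounds are titrated over 15 concentrations, in triplicate, onto TSHR-HEK293 cells seeded at 800/well. Plates sit 30 min at room temperature before cAMP-d2 and anti-cAMP cryptate are added; signal is read after a further hour.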

Luciferin 4-monooxygenase (Photinus pyralis), sequence (P08659 whole entry, looked up): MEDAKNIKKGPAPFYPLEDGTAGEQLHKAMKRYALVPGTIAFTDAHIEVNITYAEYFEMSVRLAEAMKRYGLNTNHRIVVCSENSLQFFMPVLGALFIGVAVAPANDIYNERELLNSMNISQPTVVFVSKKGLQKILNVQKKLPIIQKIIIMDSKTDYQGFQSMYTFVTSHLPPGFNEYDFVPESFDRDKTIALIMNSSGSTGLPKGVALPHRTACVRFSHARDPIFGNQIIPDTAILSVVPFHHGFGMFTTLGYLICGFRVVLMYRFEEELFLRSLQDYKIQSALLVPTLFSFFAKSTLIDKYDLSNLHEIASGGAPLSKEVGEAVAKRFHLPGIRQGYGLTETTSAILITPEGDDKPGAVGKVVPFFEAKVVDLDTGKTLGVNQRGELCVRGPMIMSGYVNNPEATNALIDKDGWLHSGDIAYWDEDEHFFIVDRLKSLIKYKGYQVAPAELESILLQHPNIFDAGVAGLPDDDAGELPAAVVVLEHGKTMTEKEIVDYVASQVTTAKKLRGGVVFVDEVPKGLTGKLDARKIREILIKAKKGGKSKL
Thyrotropin receptor (Homo sapiens), sequence (P16473 whole entry, looked up): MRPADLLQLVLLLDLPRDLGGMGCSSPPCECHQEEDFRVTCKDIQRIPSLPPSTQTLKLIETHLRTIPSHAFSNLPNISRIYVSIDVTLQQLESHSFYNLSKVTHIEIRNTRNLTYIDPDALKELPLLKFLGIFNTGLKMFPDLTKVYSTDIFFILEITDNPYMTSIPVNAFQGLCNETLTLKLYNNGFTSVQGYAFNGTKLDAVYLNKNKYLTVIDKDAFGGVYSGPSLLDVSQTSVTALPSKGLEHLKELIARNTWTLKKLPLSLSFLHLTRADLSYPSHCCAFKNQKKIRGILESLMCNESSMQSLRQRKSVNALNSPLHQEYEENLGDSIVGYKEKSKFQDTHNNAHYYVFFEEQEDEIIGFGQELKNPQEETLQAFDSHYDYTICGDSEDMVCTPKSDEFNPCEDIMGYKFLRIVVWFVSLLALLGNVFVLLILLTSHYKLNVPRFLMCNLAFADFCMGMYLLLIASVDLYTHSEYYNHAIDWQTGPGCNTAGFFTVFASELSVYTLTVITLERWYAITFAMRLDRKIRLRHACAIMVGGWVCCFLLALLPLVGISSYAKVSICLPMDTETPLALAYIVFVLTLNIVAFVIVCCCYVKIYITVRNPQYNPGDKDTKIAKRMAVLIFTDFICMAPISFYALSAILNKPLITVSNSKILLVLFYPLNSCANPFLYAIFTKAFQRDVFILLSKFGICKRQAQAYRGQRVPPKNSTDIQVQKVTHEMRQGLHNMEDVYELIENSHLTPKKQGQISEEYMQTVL
Nuclear receptor subfamily 1 group I member 3 (Homo sapiens), sequence (Q14994 whole entry, looked up): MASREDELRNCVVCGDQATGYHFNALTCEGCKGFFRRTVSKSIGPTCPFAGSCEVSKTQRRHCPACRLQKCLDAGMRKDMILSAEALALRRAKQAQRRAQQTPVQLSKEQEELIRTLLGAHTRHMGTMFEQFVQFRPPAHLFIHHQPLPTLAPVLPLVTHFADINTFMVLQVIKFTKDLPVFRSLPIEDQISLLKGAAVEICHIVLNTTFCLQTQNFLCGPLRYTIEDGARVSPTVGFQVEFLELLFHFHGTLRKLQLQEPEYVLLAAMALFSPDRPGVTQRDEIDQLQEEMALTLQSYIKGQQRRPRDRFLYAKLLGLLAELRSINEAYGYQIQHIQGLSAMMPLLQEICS

Take `Nc1ccn([C@@H]2O[C@H](CO)[C@@H](O)[C@@H]2O)c(=O)n1`: the Potency result in [1], in assay [4], in assay [5], in [6], in assay [7] and in assay [11] was “inactive” each time. Besides, the Potency result in assay [14], in [16] and in assay [17] was “inactive” throughout. For the same compound, the call in [2], in [3], in [9], in assay [10], in assay [12] and in [13] was inactive. The compound was called inactive in assay [15]. Also, in assay [8], the Potency is 20.1 µM (active).

As for `Cc1onc(-c2c(Cl)cccc2Cl)c1C(=O)Cl`, the Potency result in assay [1], in [4], in assay [19], in assay [7], in assay [8] and in assay [14] was “inactive” each time. The Potency entry in assay [16] and in assay [17] was “inactive” each time. Also, the call in assay [2], in assay [3], in assay [18], in assay [9], in [10] and in assay [13] was inactive. For the same compound, in assay [15], the call was inactive.

As for `CC(C)(CCC(=O)O)C(=O)O`, the Potency result in assay [1], in [4], in assay [8], in [14], in assay [16] and in assay [17] was “inactive” throughout. The compound was called inactive in assay [2], in [3], in [9], in assay [10] and in assay [13].

Take `COc1ccnc(CS(=O)c2nc3cc(OC(F)F)ccc3[nH]2)c1OC` (stereo not drawn): the Potency result in [1], in assay [4], in assay [19], in assay [7], in [8] and in [16] was “inactive” each time. Moreover, the compound was classed as inactive in assay [2], in [3], in assay [18], in [9], in assay [10] and in assay [13]. Also, in assay [15], the call was inactive.

Take `CC[N+](CC)(CC)CCOc1cccc(OCC[N+](CC)(CC)CC)c1OCC[N+](CC)(CC)CC`: the Potency entry in assay [1], in [4], in [19], in [7], in [14] and in assay [17] was “inactive” each time. Besides, the result in [2], in assay [3], in assay [18], in assay [10] and in assay [15] was inactive. Also, the Potency in assay [16] was 23.9 µM (active).

Take `Clc1cc(Cl)c(Cl)nc1Cl`: the Potency entry in [1], in [4], in assay [5], in [6], in [19] and in assay [7] was “inactive” each time. For the same compound, the Potency entry in assay [8], in assay [11], in assay [14], in [16] and in [17] was “inactive” in each case. Further, the result in assay [2], in assay [3], in [9], in assay [10], in assay [12] and in assay [13] was inactive. In assay [15], the compound was classed as inactive.

Consider `CCCCCCCCCC[N+](C)(C)[O-]`, for which the Potency result in assay [1], in assay [5], in assay [6], in assay [7], in [8] and in [11] was “inactive” throughout. Moreover, the Potency result in assay [14], in [16] and in assay [17] was “inactive” each time. In addition, the outcome in [2], in assay [3], in [18], in [9], in [10] and in assay [12] was inactive. For the same compound, the outcome in assay [13] and in [15] was inactive.

In the case of `O=C(O)CCCC[P+](c1ccccc1)(c1ccccc1)c1ccccc1`, the Potency result in assay [1], in assay [4], in assay [19], in [7], in assay [8] and in assay [14] was “inactive” in each case. Also, the Potency result in assay [16] and in assay [17] was “inactive” throughout. In addition, the compound was called inactive in [2], in assay [3], in assay [18], in assay [9], in assay [10] and in assay [13]. Further, the compound was classed as inactive in assay [15].
